According to PubChem BioAssay (Tox21):
Results filed as inconclusive are left out. Calls of active or inactive are those of the source. Unless noted, the call rests on the fitted dose curve; in most records, active means well fitted curve in the direction sought with a large enough effect in the repeat runs; inconclusive means weak or mixed curves; inactive means no such curve, though single readings can be large; an effect the other way counts as inactive or inconclusive.

Legend:
[1] = qHTS assay for small molecule agonists of the p53 signaling pathway (AID 651631; calls by dose curve; further: nearly all actives have a fitted effect of over 15% in size)
How it was run: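 We treat p53RE-bla HCT-116 cells with compounds for 16 h at 37 °C, add LiveBLAzer B/G FRET substrate for 2 h at room temperature, and measure fluorescence intensity.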

[2] = qHTS assay for small molecules that induce genotoxicity in human embryonic kidney cells expressing luciferase-tagged ATAD5 (AID 651632); further: nearly all actives have a fitted effect of over 15% in size
How it was run: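 Concentration-response screen for ATAD5 upregulation in HEK293T luciferase reporter cells; 16 hr treatment at 37C, then luminescence after 30 min with Amplite at room temperature.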

[3] = qHTS assay for small molecule agonists of the p53 signaling pathway - cell viability (AID 651633; calls by dose curve;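 further: p53RE-bla HCT reporter cells with a stable beta-lactamase p53 reporter; series mostly up to about 83 µM; nearly all actives have a fitted effect of over 30% in size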)
How it was run: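 p53RE-bla cells were treated with compound for 16 hours at 37 C. Cytotoxicity was then measured as CellTiter-Glo luminescence after 30 min at room temperature.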

[4] = qHTS assay for small molecules that induce genotoxicity in human embryonic kidney cells expressing luciferase-tagged ATAD5 - cell viability (AID 651634; calls by dose curve; further: nearly all actives have a fitted effect of over 25% in size)
How it was run: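 15.5 hr compound or vehicle exposure of HEK293T cells expressing luciferase-tagged ATAD5 at 37C; live-cell protease activity is read by fluorescence after 30 min of CellTiter-Fluor.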

[5] = qHTS assay for small molecule disruptors of the mitochondrial membrane potential - cell viability (AID 720634; calls by dose curve;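 further: human HepG2 liver cancer cells; series mostly up to about 83 µM; nearly all actives have a fitted effect of over 20% in size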)
How it was run: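 In this qHTS format, HepG2 cells plated overnight were pinned with compound, incubated 1 hr, and assayed for ATP luminescence with CellTiter-Glo after m-MPI dye addition.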

[6] = qHTS assay for small molecule disruptors of the mitochondrial membrane potential (AID 720635)
How it was run: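 HepG2 cells exposed to compound 1 hr at 37C, then Mito-MPS dye 30 min. Ratio read of aggregate (540/590 nm) versus monomer (490/535 nm) fluorescence.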

[7] = qHTS assay to test for compound auto fluorescence at 590 nm (red) in HepG2 cells (AID 720674)
How it was run: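 HepG2 cells, 2,000 per well in MEM with 10% FBS, attached overnight at 37 C, then got 23 nL compound or DMSO. After 1 hr at 37 C, 5% CO2, red fluorescence was read at 540/590 nm against Rose Bengal sodium as reference.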

[8] = qHTS assay to test for compound auto fluorescence at 535 nm (green) in HepG2 cells (AID 720675)
[9] = qHTS assay to test for compound auto fluorescence at 460 nm (blue) in HEK293 cells (AID 720678)
How it was run: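 HEK293 cells (2,000 per well, medium with 10% dialyzed FBS) attached for 4-5 hr at 37C, then received compound and stood overnight at 37C, 5% CO2. Blue fluorescence was read at Ex/Em 405/460 nm and expressed relative to triamterene.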

[10] = qHTS assay to test for compound auto fluorescence at 590 nm (red) in HEK293 cells (AID 720679)
How it was run: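 HEK293 cells (2,000/well, medium with 10% dialyzed FBS) attached for 4-5 hr at 37C, received 23 nL compound and were incubated overnight at 37C, 5% CO2. Red fluorescence was then read at 540/590nm Ex/Em, referenced to Rose Bengal sodium.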

[11] = qHTS assay to test for compound auto fluorescence at 535 nm (green) in HEK293 cells (AID 720680)
[12] = qHTS assay to test for compound auto fluorescence at 460 nm (blue) in HEK293 cell free culture (AID 720681)
How it was run: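 Compounds were added to cell-free DMEM with 10% FBS and fluorescence read directly. The blue channel used 405 nm excitation and 460 nm emission, with triamterene as the reference fluorophore.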

[13] = qHTS assay to test for compound auto fluorescence at 535 nm (green) in HEK293 cell free culture (AID 720682)
How it was run: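 Green-channel intensity (Ex/Em 485/535 nm) was recorded from compound-treated wells containing only DMEM with 10% FBS. Fluorescein provided the equivalency standard.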

[14] = qHTS assay to test for compound auto fluorescence at 590 nm (red) in HEK293 cell free culture (AID 720683)
How it was run: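 Cell-free wells of DMEM with 10% FBS received compound, and intrinsic fluorescence was read at excitation/emission 540/590 nm. Values expressed as equivalence to Rose Bengal sodium.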

[15] = qHTS assay to test for compound auto fluorescence at 590 nm (red) in HepG2 cell free culture (AID 720684)
How it was run: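 Rose Bengal sodium served as the reference for red signal. Test compounds were dispensed into serum-containing MEM (10% FBS) without cells, and plates were read at 540/590 nm.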

[16] = qHTS assay to test for compound auto fluorescence at 460 nm (blue) in HepG2 cell free culture (AID 720685)
How it was run: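 Cell-free plates of MEM plus 10% FBS received 23 nL compound or DMSO vehicle; blue-channel (405/460 nm) intensity scored against triamterene as reference fluorophore.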

[17] = qHTS assay to test for compound auto fluorescence at 535 nm (green) in HepG2 cell free culture (AID 720686)
[18] = qHTS assay to test for compound auto fluorescence at 460 nm (blue) in HepG2 cells (AID 720687)
How it was run: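 HepG2 cells in MEM with 10% FBS, attached overnight at 37 C, were exposed to compound or DMSO for 1 hr at 37 C, 5% CO2. Blue fluorescence was read at 405/460 nm, with triamterene as reference fluorophore.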

[19] = target: Glucocorticoid receptor (Homo sapiens) (UniProt P04150); experiment: qHTS assay to identify small molecule agonists of the glucocorticoid receptor (GR) signaling pathway (AID 720691; active means well fitted activation curve with a large enough effect in the signal ratio in the repeat runs, not every such curve was filed as active; the % refers to the signal ratio)
Sequence of Glucocorticoid receptor (Homo sapiens) (P04150 whole entry, looked up): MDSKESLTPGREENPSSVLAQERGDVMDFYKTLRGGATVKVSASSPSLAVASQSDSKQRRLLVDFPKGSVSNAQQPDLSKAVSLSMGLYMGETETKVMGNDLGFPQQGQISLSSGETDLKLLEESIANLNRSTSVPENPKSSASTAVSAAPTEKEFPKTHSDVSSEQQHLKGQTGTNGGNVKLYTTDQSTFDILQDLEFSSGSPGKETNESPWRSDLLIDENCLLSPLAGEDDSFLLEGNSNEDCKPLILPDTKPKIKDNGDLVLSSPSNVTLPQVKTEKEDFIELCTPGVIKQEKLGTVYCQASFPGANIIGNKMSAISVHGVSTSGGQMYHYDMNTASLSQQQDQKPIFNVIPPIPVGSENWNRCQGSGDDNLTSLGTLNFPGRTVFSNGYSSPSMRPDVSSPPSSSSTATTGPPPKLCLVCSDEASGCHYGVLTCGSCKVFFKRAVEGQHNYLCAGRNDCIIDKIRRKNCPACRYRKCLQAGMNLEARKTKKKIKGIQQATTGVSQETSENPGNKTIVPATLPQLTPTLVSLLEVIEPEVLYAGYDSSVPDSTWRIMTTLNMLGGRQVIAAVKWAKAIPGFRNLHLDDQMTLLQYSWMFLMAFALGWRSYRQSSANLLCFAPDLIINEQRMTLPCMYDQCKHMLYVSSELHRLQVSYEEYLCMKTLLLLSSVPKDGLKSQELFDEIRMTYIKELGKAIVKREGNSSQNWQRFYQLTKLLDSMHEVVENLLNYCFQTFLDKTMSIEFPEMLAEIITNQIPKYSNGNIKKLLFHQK
How it was run: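 Measures GR pathway activation through a GRE-beta-lactamase reporter stably integrated in HeLa cells, with 18 h compound treatment at 37 C and fluorescence detection using a FRET substrate.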

[20] = target: Glucocorticoid receptor (Homo sapiens) (UniProt P04150); experiment: qHTS assay to identify small molecule antagonists of the glucocorticoid receptor (GR) signaling pathway (AID 720692; active means well fitted inhibition curve with a large enough effect in the signal ratio in the repeat runs, not every such curve was filed as active; the % refers to the signal ratio)
How it was run: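 Tox21 10K library screened in concentration-response for blockade of dexamethasone (5 nM final)-induced GRE-bla reporter activity in HeLa cells; 18 h treatment, fluorescence read.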

[21] = qHTS assay to identify small molecule antagonists of the glucocorticoid receptor (GR) signaling pathway - cell viability counter screen (AID 720693); further: nearly all actives have a fitted effect of over 55% in size
[22] = qHTS assay for identifying genotoxic compounds that show differential cytotoxicity against isogenic chicken DT40 cell lines with known DNA damage response pathways - wild type cell line (AID 743012); further: nearly all actives have a fitted effect of over 60% in size
How it was run: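 Endpoint: CellTiter-Glo luminescence, 30 min RT. Cells: wild type DT40, 300/well. Exposure: compounds in DMSO, 40 h, 37 C/5% CO2, after ~0.5 h pre-incubation.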

[23] = qHTS assay for identifying genotoxic compounds that show differential cytotoxicity against isogenic chicken DT40 cell lines with known DNA damage response pathways - Rev3 mutant cell line (AID 743014); further: nearly all actives have a fitted effect of over 55% in size
[24] = qHTS assay for identifying genotoxic compounds that show differential cytotoxicity against isogenic chicken DT40 cell lines with known DNA damage response pathways - Rad54/Ku70 mutant cell line (AID 743015); further: nearly all actives have a fitted effect of over 60% in size
[25] = qHTS assay to identify small molecule antagonists of the androgen receptor (AR) signaling pathway - cell viability counter screen (AID 743033; further: nearly all actives have a fitted effect of over 45% in size)
[26] = qHTS assay to identify small molecule antagonists of the androgen receptor (AR) signaling pathway using the MDA cell line - cell viability counter screen (AID 743041; further: nearly all actives have a fitted effect of over 45% in size)
How it was run: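 Cytotoxicity counter screen: MDA-kb2 AR-luc cells, compound + R1881, 16 h, 37C, 0% CO2; CellTiter-Fluor added at 15.5 h, fluorescence read after 30 min.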

[27] = qHTS assay to identify small molecule antagonists of the thyroid receptor (TR) signaling pathway - cell viability counter screen (AID 743064); further: nearly all actives have a fitted effect of over 50% in size
How it was run: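 In rat pituitary GH3.TRE-Luc reporter cells co-exposed to compound and 1 nM T3 for 23.5 h, cytotoxicity was assessed with CellTiter-Fluor in the same wells, read by fluorescence.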

[28] = qHTS assay to identify small molecule antagonists of the thyroid receptor (TR) signaling pathway (AID 743065); further: series mostly up to about 70 µM; nearly all actives have a fitted effect of over 55% in size
How it was run: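 GH3.TRE-Luc rat pituitary cells (two TREs driving luciferase) were dosed with compound, then stimulated with 1 nM T3 (final) for 23.5 h at 37 C. ONE-Glo luminescence was the read-out, with CellTiter-Fluor fluorescence as the cytotoxicity counter-screen.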

[29] = tested on: thyroid hormone receptor (rat, GH3 cells); experiment: qHTS assay to identify small molecule agonists of the thyroid receptor (TR) signaling pathway (AID 743066; calls by dose curve)
[30] = target: Estrogen receptor (Homo sapiens) (UniProt P03372); experiment: qHTS assay to identify small molecule antagonists of the estrogen receptor alpha (ER-alpha) signaling pathway (AID 743069; active means well fitted curve in the direction sought with a large enough effect in the signal ratio in the repeat runs, not every such curve was filed as active; the % refers to the signal ratio)
Sequence of Estrogen receptor (Homo sapiens) (P03372 whole entry, looked up): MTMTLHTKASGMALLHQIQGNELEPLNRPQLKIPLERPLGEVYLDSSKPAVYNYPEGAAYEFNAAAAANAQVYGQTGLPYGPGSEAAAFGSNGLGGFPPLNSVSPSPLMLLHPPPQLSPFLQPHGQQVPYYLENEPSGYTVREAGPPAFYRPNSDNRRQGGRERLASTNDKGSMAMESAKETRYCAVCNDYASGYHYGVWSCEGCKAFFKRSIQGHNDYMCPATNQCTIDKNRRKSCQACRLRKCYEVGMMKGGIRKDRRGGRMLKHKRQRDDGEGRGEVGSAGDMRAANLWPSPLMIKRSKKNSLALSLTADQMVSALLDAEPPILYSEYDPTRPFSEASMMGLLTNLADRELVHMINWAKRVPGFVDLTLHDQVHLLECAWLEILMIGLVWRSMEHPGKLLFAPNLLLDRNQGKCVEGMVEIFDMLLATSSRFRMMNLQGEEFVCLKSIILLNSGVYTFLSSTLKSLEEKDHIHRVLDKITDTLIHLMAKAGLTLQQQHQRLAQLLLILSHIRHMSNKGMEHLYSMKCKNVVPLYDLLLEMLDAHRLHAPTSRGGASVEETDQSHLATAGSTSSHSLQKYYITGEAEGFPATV
How it was run: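 Beta-lactamase FRET fluorescence is read after 2 hr at room temperature with LiveBLAzer B/G substrate. Before that, ER-alpha-bla HEK293 cells sit 4 hr after plating, then receive compound plus 17beta-estradiol and incubate 18 hr at 37C.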

[31] = qHTS assay to identify small molecule antagonists of the estrogen receptor alpha (ER-alpha) signaling pathway - cell viability counter screen (AID 743074; calls by dose curve;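 further: HEK293 cells carrying ER-alpha-UAS-bla reporter stimulated with 17beta-estradiol; nearly all actives have a fitted effect of over 45% in size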)
[32] = target: Estrogen receptor (Homo sapiens) (UniProt P03372); experiment: qHTS assay to identify small molecule agonists of the estrogen receptor alpha (ER-alpha) signaling pathway (AID 743075; calls by dose curve;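 further: HEK293 GripTite cells with ER-alpha and UAS-driven beta-lactamase reporter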)
[33] = target: Estrogen receptor (Homo sapiens) (UniProt P03372); experiment: qHTS assay to identify small molecule agonists of the estrogen receptor alpha (ER-alpha) signaling pathway using the BG1 cell line (AID 743079); further: nearly all actives have a fitted effect of over 20% in size
[34] = qHTS assay to identify small molecule antagonists of the estrogen receptor alpha (ER-alpha) signaling pathway using the BG1 cell line (AID 743080; calls by dose curve;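 further: BG1 cells stimulated with 17beta-estradiol alongside compound; series mostly up to about 70 µM; nearly all actives have a fitted effect of over 25% in size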)
How it was run: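 BG1-Luc-4E2 cells (endogenous full-length ER-alpha, stable 4×ERE-luciferase) were starved 5 days in phenol-red-free medium with 10% charcoal-stripped FBS, plated 24 h, then given compound plus 17beta-estradiol for 21.5 h at 37 C; ONE-Glo luminescence read after 30 min.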

[35] = qHTS assay to identify small molecule antagonists of the estrogen receptor alpha (ER-alpha) signaling pathway using the BG1 cell line - cell viability counter screen (AID 743081);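 further: compound given together with 17beta-estradiol as the ER stimulus; series mostly up to about 70 µM; nearly all actives have a fitted effect of over 45% in size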
[36] = target: Aromatase (Homo sapiens) (UniProt P11511); experiment: qHTS assay to identify aromatase inhibitors (AID 743083); further: series mostly up to about 70 µM; nearly all actives have a fitted effect of over 55% in size
Sequence of Aromatase (Homo sapiens) (P11511 whole entry, looked up): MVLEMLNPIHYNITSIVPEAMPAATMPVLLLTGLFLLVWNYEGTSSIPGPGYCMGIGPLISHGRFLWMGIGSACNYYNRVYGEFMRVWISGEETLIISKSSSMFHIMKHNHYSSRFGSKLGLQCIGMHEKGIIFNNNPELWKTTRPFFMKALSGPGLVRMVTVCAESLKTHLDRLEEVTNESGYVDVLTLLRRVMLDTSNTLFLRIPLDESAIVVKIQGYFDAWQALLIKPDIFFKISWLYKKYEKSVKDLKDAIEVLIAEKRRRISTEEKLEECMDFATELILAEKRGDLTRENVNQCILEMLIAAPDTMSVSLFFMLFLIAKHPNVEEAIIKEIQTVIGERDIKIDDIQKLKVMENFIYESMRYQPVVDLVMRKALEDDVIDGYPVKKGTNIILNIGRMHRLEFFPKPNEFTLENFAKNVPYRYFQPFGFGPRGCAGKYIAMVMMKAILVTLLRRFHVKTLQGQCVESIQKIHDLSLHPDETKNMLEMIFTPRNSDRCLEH

[37] = qHTS assay to identify aromatase inhibitors - cell viability counter screen (AID 743084)
[38] = target: Aryl hydrocarbon receptor (Homo sapiens) (UniProt P35869); experiment: qHTS assay to identify small molecule that activate the aryl hydrocarbon receptor (AhR) signaling pathway (AID 743085);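 further: HG2L7.5c1 human HepG2 liver cells with stably integrated DRE-driven firefly reporter; series mostly up to about 70 µM; nearly all actives have a fitted effect of over 15% in size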
Sequence of Aryl hydrocarbon receptor (Homo sapiens) (P35869 whole entry, looked up): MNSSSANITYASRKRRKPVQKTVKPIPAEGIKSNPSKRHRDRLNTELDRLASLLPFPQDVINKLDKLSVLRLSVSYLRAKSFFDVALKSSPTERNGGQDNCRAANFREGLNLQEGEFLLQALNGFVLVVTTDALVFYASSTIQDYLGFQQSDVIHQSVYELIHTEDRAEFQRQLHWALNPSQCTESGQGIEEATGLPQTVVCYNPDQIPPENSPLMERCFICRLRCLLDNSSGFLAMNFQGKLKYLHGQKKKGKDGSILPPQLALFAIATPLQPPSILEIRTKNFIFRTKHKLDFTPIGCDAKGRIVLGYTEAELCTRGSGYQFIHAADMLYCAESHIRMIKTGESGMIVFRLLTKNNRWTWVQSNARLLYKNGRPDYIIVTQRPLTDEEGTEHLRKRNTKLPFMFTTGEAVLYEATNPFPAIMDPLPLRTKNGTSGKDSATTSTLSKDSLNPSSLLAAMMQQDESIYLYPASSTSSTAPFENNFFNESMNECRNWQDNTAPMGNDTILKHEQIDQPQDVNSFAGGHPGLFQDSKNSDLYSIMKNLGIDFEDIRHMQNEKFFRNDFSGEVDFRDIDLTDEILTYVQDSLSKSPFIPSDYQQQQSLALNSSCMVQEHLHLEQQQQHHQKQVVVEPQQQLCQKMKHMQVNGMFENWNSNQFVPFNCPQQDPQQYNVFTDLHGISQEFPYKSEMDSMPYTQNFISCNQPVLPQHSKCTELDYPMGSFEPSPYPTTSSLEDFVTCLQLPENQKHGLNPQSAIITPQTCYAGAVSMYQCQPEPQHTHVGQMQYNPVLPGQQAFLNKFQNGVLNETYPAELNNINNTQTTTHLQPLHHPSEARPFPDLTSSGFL
How it was run: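 AhR agonist activity is inferred from enhanced light output of a DRE-controlled firefly luciferase reporter in HepG2 cells, measured with ONE-Glo following 24 h treatment at 37C.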

[39] = qHTS assay to identify small molecule that activate the aryl hydrocarbon receptor (AhR) signaling pathway - cell viability counter screen (AID 743086)
How it was run: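 HepG2-AhR-luc (HG2L7.5c1) cells, 4000/well, treated 24 h at 37 C with compound; viability measured as CellTiter-Fluor fluorescence after 30 min in the same wells as the luciferase read.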

[40] = target: Peroxisome proliferator-activated receptor gamma (Homo sapiens) (UniProt P37231); experiment: qHTS assay to identify small molecule agonists of the peroxisome proliferator-activated receptor gamma (PPARg) signaling pathway (AID 743094; active means well fitted activation curve with a large enough effect in the signal ratio in the repeat runs, not every such curve was filed as active; the % refers to the signal ratio)
Sequence of Peroxisome proliferator-activated receptor gamma (Homo sapiens) (P37231 whole entry, looked up): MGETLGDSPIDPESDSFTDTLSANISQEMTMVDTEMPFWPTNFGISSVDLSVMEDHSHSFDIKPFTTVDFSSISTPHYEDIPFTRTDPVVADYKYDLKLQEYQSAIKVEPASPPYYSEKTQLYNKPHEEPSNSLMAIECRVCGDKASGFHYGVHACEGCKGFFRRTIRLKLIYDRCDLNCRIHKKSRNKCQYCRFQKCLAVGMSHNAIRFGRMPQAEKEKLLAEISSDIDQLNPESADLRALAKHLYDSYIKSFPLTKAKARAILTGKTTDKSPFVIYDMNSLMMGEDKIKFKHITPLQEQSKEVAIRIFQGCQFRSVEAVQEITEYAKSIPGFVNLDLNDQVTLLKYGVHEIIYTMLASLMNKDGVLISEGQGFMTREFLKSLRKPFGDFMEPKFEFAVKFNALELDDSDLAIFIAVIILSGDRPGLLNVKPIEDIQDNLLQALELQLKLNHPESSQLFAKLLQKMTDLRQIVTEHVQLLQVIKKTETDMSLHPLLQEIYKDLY
How it was run: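 Fluorescence-based beta-lactamase readout in HEK293H PPARg UAS-bla cells after 17 h compound exposure (37C) and 1 h B/G FRET substrate incubation at room temperature.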

[41] = qHTS assay to identify small molecule phospholipidosis (PLD) inducers (AID 1259344; active means well fitted curve in the direction sought with a large enough effect; an effect the other way counts as inactive or inconclusive)
How it was run: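 Read-out is LipidTOX Red fluorescence (ex 595/em 615) imaged in HepG2 cells after 24 h compound exposure at 37 C, with Hoechst nuclear counterstain (ex 352/em 461) allowing per-cell normalisation.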

[42] = target: Nuclear receptor subfamily 1 group I member 2 (Rattus norvegicus) (UniProt Q9R1A7); experiment: Rat pregnane X receptor (rPXR) activation by small molecules, qHTS assay (AID 1346983); settings: rPXR luciferase reporter cells, One-Glo luminescence, 24 h; max activation: hits give high values; further: nearly all actives have a fitted effect of over 20% in size
Sequence of Nuclear receptor subfamily 1 group I member 2 (Rattus norvegicus) (Q9R1A7 whole entry, looked up): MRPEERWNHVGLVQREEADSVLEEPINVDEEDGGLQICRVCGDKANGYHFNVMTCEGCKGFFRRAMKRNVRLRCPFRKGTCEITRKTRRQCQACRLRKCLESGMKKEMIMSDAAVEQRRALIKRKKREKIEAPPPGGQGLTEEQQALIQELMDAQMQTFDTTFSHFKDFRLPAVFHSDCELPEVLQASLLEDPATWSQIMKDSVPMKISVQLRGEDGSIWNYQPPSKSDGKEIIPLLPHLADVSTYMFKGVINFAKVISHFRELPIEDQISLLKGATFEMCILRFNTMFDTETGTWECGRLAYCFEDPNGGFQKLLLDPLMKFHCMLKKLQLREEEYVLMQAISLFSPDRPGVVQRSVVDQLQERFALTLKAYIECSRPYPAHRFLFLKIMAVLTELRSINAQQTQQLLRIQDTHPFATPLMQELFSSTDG
How it was run: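 Cell-based rPXR activation assay: rPXR cells, 2,000 per well, rested 5hr at 37 C, then exposed to compounds in DMSO for 24 hr at 37 C. Luciferase activity read by One-Glo luminescence after 30 min at room temperature.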

[43] = target: Nuclear receptor subfamily 1 group I member 2 (Homo sapiens) (UniProt O75469); experiment: CYP3A4 induction through human pregnane X receptor (PXR) by small molecules, qHTS assay (AID 1346984); further: nearly all actives have a fitted effect of over 40% in size
How it was run: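 After 24 h at 37C with compound, DPX-2 cells (HepG2, co-transfected PXR response element and CYP3A4 promoter-luciferase) got 3uM final P450-Glo Luciferin-IPA for 3 h; One-Glo luminescence followed.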

[44] = target: Nuclear receptor subfamily 1 group I member 2 (Homo sapiens) (UniProt O75469); experiment: Human pregnane X receptor (PXR) activation by small molecules, qHTS assay (AID 1346985); further: nearly all actives have a fitted effect of over 40% in size
How it was run: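 DPX-2 cells (HepG2 co-transfected with a PXR response element and a CYP3A4-promoter luciferase construct) were seeded at 2,000 per well, rested 5 hr at 37C, then exposed to DMSO-dissolved compounds for 24 hr. Activation was read as luciferase luminescence.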
On the % scale 0 is the no-effect control and ±100 the full control effect.

COC1=CC=C2[C@H]3Cc4ccc(OC)c5c4[C@@]2(CCN3C)[C@H]1O5
inactive: Potency [1] | Potency [2] | Potency [3] | Potency [4] | Potency [5] | Potency [6] | outcome [7] | Potency [8] | Potency [9] | outcome [10] | Potency [11] | Potency [12] | Potency [13] | outcome [14] | outcome [15] | Potency [16] | Potency [17] | Potency [18] | Potency [19] | Potency [20] | Potency [21] | Potency [22] | Potency [23] | Potency [24] | Potency [25] | Potency [26] | Potency [27] | Potency [28] | Potency [29] | Potency [30] | Potency [31] | Potency [32] | Potency [33] | Potency [34] | Potency [35] | Potency [36] | Potency [37] | Potency [38] | Potency [39] | Potency [40] | Potency [41] | max activation [42] -7.33% | Potency [43] | Potency [44]
